PubChem BioAssay (NCATS)
Records with an inconclusive call do not appear. The source made the active and inactive calls. Calls come from the whole dose curve; as a rule, active = well fitted curve in the direction sought with a large enough effect; inconclusive = small, poorly fitted or top-dose-only effect, or another doubt; inactive = no such curve, though single readings can be large; an effect the other way counts as inactive or inconclusive.

Columns and labels:
[1] = OV-KATE Cancer Cell Toxicity qHTS against the NCATS CANVASS Library (AID 1347345)
Method in brief: (§1)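 ATP content after 72 h treatment, detected by CellTiter-Glo luminescence (15min room-temperature development), reflects cell viability. Wells contained 1000 cells and received compounds at 11 concentrations.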

[2] = UWB1.289 Cancer Cell Toxicity qHTS against the NCATS CANVASS Library (AID 1347347); note: nearly all actives have a fitted effect of over 60% in size; note: potency is the fitted concentration of half-maximal effect
Method in brief: as §1

[3] = SW1088 Cancer Cell Toxicity qHTS against the NCATS CANVASS Library (AID 1347350); note: nearly all actives have a fitted effect of over 75% in size; note: potency is the fitted concentration of half-maximal effect
Method in brief: as §1

[4] = A2780 Cisplatin Sensitive Ovarian Cancer Cell Toxicity qHTS against the NCATS CANVASS Library (AID 1347353); note: nearly all actives have a fitted effect of over 60% in size; note: potency is the fitted concentration of half-maximal effect
Method in brief: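 A2780 cisplatin-sensitive cells (750 per well) were seeded, left 4 h at 37 °C, then pin-dosed in an 11-point series. After 72 h at 37 °C/5% CO2, viability was measured as ATPLite luminescence.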

[5] = UWB1.289-WTBRCA1 Cancer Cell Toxicity qHTS against the NCATS CANVASS Library (AID 1347354)
Method in brief: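 Cells were seeded at 1000 per well and allowed to settle 4 hours at 37 degrees C before pin transfer of compounds as an 11-point series. Viability was read by CellTiter-Glo luminescence after 72 hours' exposure.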

[6] = HPAF-II 12hr Apoptosis Induction qHTS against the NCATS CANVASS Library (AID 1347358)
Method in brief: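 HPAF-II cells (500/well, DMEM + 10% FBS) were exposed to compounds for 12 hours at 37 degrees C. Caspase-3/7 activity was then read by Caspase-Glo 3/7 luminescence after 15 min at room temperature.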

[7] = HPAF-II 18hr Apoptosis Induction qHTS against the NCATS CANVASS Library (AID 1347360)
Method in brief: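 Caspase-3/7 activation was measured with luminescent Caspase-Glo 3/7 reagent (15 min, RT) in HPAF-II cancer cells (500 cells/well). Before detection, cells had been treated for 18 h at 37 C with compounds (11 points).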

[8] = G06 Cancer Cell Toxicity qHTS against the NCATS CANVASS Library (AID 1347368); note: nearly all actives have a fitted effect of over 60% in size; note: potency is the fitted concentration of half-maximal effect
Method in brief: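 G06 dog glioma cells seeded at 500 cells/well were exposed to compounds (11-point qHTS series) for 72 hr at 37C, 5% CO2; viability read as ATP content by CellTiterGlo luminescence.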

[9] = qHTS for Hypoxia signaling pathway (HIF-1) antagonists against the NCATS CANVASS Library (AID 1347374); note: nearly all actives have a fitted effect of over 60% in size; note: potency is the fitted concentration of half-maximal effect
Method in brief: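 HRE-bla ME-180 cells (2,000/well, 0.5% dialyzed FBS) were pre-incubated 5 h, then given an 11-point compound series plus CoCl2 (60 uM solution as added) for 17 h at 37C. CCF4 β-lactamase read (ex 405, em 460/530 nm) after 2 h at RT.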

[10] = qHTS for Hypoxia signaling pathway (HIF-1) agonists against the NCATS CANVASS Library (AID 1347375)
Method in brief: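 HRE-bla ME-180 cells (beta-lactamase reporter under hypoxia responsive element) in 0.5% dialyzed FBS medium, 5 h at 37C, then compound 17 h, 11-point qHTS series. CCF4-AM FRET substrate 2 h RT; 460/530 nm emission read.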

[11] = qHTS for Activators of p53 Stress Response Pathway screened against the NCATS CANVASS Library (AID 1347388); note: potency is the fitted concentration of half-maximal effect
Method in brief: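 p53RE-bla HCT-116 cells (4000/well) were pre-incubated for 5 h, then treated with compound (11 points) for 16 h at 37C. After 2 h with CCF4, the 460/530 nm ratio gave reporter activation; CellTiter-Glo measured viability.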

[12] = qHTS assay for small molecule disruptors of mitochondrial membrane potential screened against the NCATS CANVASS Library (AID 1347389); note: nearly all actives have a fitted effect of over 60% in size; note: potency is the fitted concentration of half-maximal effect
Method in brief: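 HepG2 cells (2,000/well) were plated overnight at 37C, exposed to compound for 1 hr at 37C/5% CO2, then loaded with Mito-MPS dye for 30 min. Depolarization was read as a drop in red (590 nm) to green (535 nm) fluorescence ratio.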

[13] = Secretion counterscreen for inhibitors of the SERCaMP assay screened against the NCATS CANVASS Library (AID 1347390);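 note: light from luciferase secreted into medium read as a measure of general secretion; series mostly up to about 77 µM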
Method in brief: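 Counterscreen for secretory-pathway interference: after 4 h attachment, SH-SY5Y-GLuc cells were exposed 20 hours to compounds (final 0.001 - 77 uM), then coelenterazine added and GLuc luminescence recorded; Brefeldin A served as control.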

[14] = qHTS for activators of Nrf2/ARE signaling pathway screened against the NCATS CANVASS Library (AID 1347391); note: nearly all actives have a fitted effect of over 60% in size; note: potency is the fitted concentration of half-maximal effect
Method in brief: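 ARE-bla HepG2 beta-lactamase reporter cells, 2000 cells/well, were preincubated 5 h, then exposed to compounds (11-point series) for 16 h at 37C. CCF4 fluorescence (ex 405, em 460/530 nm) after 2 h at room temperature.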

[15] = qHTS for inhibitors of ER calcium dysfunction: SERCaMP assay screened against the NCATS CANVASS Library (AID 1347393); note: nearly all actives have a fitted effect of over 40% in size; note: potency is the fitted concentration of half-maximal effect
Method in brief: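 SH-SY5Y GLuc-SERCaMP, 1000 cells/well, 4 h attach; cpd 16 h, 37C/5% CO2; thapsigargin (added as 6x 600 nM) 4 h; coelenterazine; luminescence. Reduced reporter release = ER Ca stabilization.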

[16] = qHTS for inhibitors of Wild type Zika virus screened against the NCATS CANVASS Library (AID 1347396);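 note: ATP luminescence of surviving cells so rescue from viral cell killing; series mostly up to about 46 µM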
Method in brief: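 Vero 766 cells, 1000/well, o/n attach; cpds pin-transferred (11-pt qHTS); WT Zika added; 72 h, 37C, 5% CO2; CellTiter Glo lumi. Uninfected + vehicle = 100% inhibition.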

[17] = DH5-alpha competent E. coli microbial cell viability qHTS against the NCATS CANVASS Library (AID 1347377); settings: outcome: dose series up to 46.1 µM unless noted
Method in brief: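 DH5-alpha E. coli suspension (0.9 OD culture diluted to 0.2 OD) exposed to compounds in an 11-point series, overnight at 37C, 5% CO2. Viability read as ATP by BacTiter-Glo luminescence after 20 min at room temperature.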

[18] = Redox Reaction Profiling qHTS: Assay Interference Panel against the NCATS CANVASS Library (AID 1347401); note: potency is the fitted concentration of half-maximal effect
Method in brief: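 Compounds in 11-point series incubated with 5 uM resazurin and 200 uM DTT in 50 mM HEPES pH 7.3, 50 mM NaCl. Resorufin fluorescence (Ex 525/Em 598) read before and after 15 min in the dark.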

[19] = OV-SAHO Cancer Cell Toxicity qHTS against the NCATS CANVASS Library (AID 1347348); note: nearly all actives have a fitted effect of over 55% in size; note: potency is the fitted concentration of half-maximal effect
Method in brief: as §1

[20] = qHTS for H2AX Agonists against the NCATS CANVASS Library (AID 1347378)
Method in brief: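 Phospho-H2AX (S139) in CHO-K1 lysates measured by HTRF, reported as 665/615 nm emission ratio after 24 hr antibody incubation at room temperature. Cells were first treated with a compound series for 3 hr at 37C (0.76% DMSO final).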

Measured: Potency

C=C1C[C@@]23C=CC(=O)[C@@](C)(CCC(=O)Nc4c(OC5O[C@H](CO)[C@@H](O)[C@H](O)[C@H]5O)ccc(C(=O)O)c4O)C2C[C@@H]1CC3 (stereo partly drawn)
inactive: [1] | [2] | [3] | [4] | [5] | [6] | [7] | [8] | [9] | [10] | [11] | [12] | [13] | [14] | [15] | [16]

CC1(C)CC[C@]2(C(=O)O)CC[C@]3(C)C(=CC[C@@H]4[C@@]5(C)C[C@@H](O)[C@H](O)C(C)(C)[C@@H]5CC[C@]43C)[C@@H]2C1
inactive: [1] | [6] | [7] | [8] | [17] | [12] | [13] | [14] | [18]
active: [2] 11.8 µM | [3] 14.9 µM

CN1CCc2cc3c(c4c2[C@H]1[C@@H](O)c1ccccc1-4)OCO3
inactive: [1] | [19] | [3] | [5] | [10] | [20] | [16]
active: [9] 11.8 µM | [11] 26.3 µM | [12] 11.7 µM | [14] 20.9 µM | [15] 34.3 µM | [18] 7.64 µM

C[C@H]1C[C@@H]([C@@H]2CC[C@]34O[C@H](CC[C@@]35C[C@H](C)C(=O)O5)CN24)OC1=O
inactive: [2] | [19] | [3] | [4] | [5] | [6] | [8] | [9] | [10] | [17] | [11] | [12] | [14] | [15] | [16] | [18]

CC(O)/C=C/C1(O)C(C)(C)CC(O)CC1(C)O (stereo not drawn)
inactive: [2] | [19] | [3] | [4] | [5] | [7] | [8] | [9] | [10] | [17] | [20] | [11] | [12] | [13] | [14] | [15] | [16] | [18]

O=Cc1ccc2n1C[C@@]1(C[C@H](O)[C@H](O)CO1)OC2
inactive: [3] | [4] | [7] | [8] | [9] | [10] | [17] | [20] | [11] | [12] | [13] | [14] | [16] | [18]
active: [19] 13.3 µM

O=C(O)[C@@]12COC3(O)C1CCN1CC[C@H]3[C@@H]1c1c2[nH]c2ccccc12
inactive: [2] | [3] | [4] | [5] | [6] | [7] | [8] | [9] | [10] | [17] | [20] | [11] | [12] | [13] | [14] | [16]
active: [18] 21.5 µM

CC(C)(Br)[C@@H](Cl)C[C@H](Br)[C@](C)(Cl)/C=C/Br
inactive: [5] | [6] | [7] | [10] | [17] | [20] | [11] | [13] | [16]
active: [2] 18.8 µM | [4] 2.35 µM | [8] 13.2 µM | [12] 16.6 µM | [15] 21.6 µM | [18] 30.4 µM

CC[C@@H]1C[C@@]2(CC)OC(=O)[C@@]3(CC)OC(=O)[C@@H]1[C@@H]23
inactive: [2] | [3] | [4] | [5] | [8] | [9] | [10] | [17] | [11] | [12] | [13] | [14] | [15] | [16] | [18]

C[C@@H]1C[C@H]2C[C@]3(CCCCN3C)[C@@H]3C[C@H]2[C@H](C1)N(C)C3
inactive: [2] | [3] | [4] | [5] | [6] | [9] | [10] | [17] | [20] | [11] | [12] | [16] | [18]
active: [8] 18.7 µM | [15] 30.5 µM

O=Cc1ccc2n1C[C@@]1(OC2)O[C@H](CO)[C@@H](O)[C@@H]1O
inactive: [2] | [3] | [4] | [5] | [7] | [8] | [9] | [10] | [17] | [11] | [12] | [13] | [14] | [15] | [16] | [18]

C/C=C1/CC[C@@H]2c3[nH]c4ccccc4c3CCN2C1
inactive: [3] | [4] | [5] | [6] | [7] | [8] | [9] | [10] | [17] | [20] | [11] | [12] | [13] | [16] | [18]
active: [15] 19.3 µM
